Results as given in ChEMBL document CHEMBL1961873, “Compounds: GSK PKIS; Assays: Nanosyn kinase panel” (2012).

Key:
[1] = target: T1, Serine/threonine-protein kinase TBK1 (Homo sapiens) (UniProt Q9UHD2); conditions: at 1 µM;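 also: values are mean inhibition of TBK1, screened as part of the GSK published kinase inhibitor set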
T1 sequence (whole entry): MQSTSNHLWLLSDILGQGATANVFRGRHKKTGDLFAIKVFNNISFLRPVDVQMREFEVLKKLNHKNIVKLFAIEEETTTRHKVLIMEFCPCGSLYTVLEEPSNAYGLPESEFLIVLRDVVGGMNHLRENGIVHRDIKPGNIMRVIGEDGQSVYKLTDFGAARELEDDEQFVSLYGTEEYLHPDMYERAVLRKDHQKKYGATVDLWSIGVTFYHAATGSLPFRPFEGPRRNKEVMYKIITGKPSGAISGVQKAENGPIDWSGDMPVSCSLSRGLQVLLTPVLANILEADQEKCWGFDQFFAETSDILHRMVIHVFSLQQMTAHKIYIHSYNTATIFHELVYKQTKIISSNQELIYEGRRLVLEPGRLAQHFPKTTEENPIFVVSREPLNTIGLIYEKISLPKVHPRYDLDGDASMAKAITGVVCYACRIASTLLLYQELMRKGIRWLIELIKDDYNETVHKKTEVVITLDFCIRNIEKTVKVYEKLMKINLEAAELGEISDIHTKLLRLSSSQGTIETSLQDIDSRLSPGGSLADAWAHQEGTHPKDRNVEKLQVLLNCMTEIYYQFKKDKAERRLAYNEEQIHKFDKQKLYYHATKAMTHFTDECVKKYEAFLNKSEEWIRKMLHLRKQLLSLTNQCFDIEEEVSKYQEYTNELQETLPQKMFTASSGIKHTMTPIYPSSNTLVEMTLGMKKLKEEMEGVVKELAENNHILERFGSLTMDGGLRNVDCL

[2] = target: T2, Testis-specific serine/threonine-protein kinase 1 (Homo sapiens) (UniProt Q9BXA7); conditions: at 0.1 µM
T2 sequence (whole entry): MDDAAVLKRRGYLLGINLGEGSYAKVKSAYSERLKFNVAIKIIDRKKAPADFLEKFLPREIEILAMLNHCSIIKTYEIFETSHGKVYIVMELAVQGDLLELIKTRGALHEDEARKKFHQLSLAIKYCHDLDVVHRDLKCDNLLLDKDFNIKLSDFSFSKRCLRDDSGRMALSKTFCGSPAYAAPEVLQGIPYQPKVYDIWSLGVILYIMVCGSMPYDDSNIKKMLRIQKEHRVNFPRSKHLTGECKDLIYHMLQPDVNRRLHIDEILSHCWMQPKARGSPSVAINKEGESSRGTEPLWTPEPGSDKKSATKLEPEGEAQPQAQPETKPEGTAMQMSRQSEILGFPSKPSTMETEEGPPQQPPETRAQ

[3] = target: T2, Testis-specific serine/threonine-protein kinase 1 (Homo sapiens); conditions: at 1 µM
[4] = target: T3, Testis-specific serine/threonine-protein kinase 2 (Homo sapiens) (UniProt Q96PF2); conditions: at 0.1 µM
T3 sequence (whole entry): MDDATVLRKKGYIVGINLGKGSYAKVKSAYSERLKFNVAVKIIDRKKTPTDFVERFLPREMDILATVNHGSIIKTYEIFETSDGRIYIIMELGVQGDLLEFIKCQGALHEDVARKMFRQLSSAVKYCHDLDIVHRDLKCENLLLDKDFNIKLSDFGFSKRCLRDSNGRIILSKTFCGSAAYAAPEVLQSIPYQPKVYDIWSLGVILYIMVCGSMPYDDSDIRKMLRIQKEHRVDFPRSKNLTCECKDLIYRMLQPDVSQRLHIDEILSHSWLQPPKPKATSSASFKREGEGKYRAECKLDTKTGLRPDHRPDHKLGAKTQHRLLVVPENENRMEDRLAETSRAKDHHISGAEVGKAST

[5] = target: T3, Testis-specific serine/threonine-protein kinase 2 (Homo sapiens); conditions: at 1 µM
[6] = target: Casein kinase I isoform alpha (Homo sapiens) (UniProt P48729); conditions: at 0.1 µM
Sequence of Casein kinase I isoform alpha (Homo sapiens) (P48729 2-337 limits assumed): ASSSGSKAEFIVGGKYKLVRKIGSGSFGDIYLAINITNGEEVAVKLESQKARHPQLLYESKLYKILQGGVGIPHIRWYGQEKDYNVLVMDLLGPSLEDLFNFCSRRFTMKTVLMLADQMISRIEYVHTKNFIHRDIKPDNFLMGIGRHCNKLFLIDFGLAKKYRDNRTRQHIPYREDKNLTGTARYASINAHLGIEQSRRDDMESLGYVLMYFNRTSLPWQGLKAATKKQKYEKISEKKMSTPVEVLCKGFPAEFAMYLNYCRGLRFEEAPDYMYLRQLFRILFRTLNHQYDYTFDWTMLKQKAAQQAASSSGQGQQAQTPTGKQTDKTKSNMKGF

[7] = target: Casein kinase I isoform alpha (Homo sapiens) (UniProt P48729); conditions: at 1 µM
[8] = target: Casein kinase I isoform gamma-1 (Homo sapiens) (UniProt Q9HCP0); conditions: at 0.1 µM
Sequence of Casein kinase I isoform gamma-1 (Homo sapiens) (Q9HCP0 whole entry, looked up, canonical isoform): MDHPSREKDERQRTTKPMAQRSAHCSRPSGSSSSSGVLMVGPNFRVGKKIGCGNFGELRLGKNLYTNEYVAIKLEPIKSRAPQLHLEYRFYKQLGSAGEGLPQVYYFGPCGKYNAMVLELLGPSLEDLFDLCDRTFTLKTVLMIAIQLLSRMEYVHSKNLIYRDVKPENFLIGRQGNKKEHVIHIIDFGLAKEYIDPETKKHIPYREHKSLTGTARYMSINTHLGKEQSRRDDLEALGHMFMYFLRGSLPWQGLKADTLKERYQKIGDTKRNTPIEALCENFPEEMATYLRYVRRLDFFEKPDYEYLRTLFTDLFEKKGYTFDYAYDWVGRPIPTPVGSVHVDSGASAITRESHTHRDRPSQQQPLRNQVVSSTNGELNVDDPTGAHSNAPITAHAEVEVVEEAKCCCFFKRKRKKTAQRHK

[9] = target: Casein kinase I isoform gamma-1 (Homo sapiens) (UniProt Q9HCP0); conditions: at 1 µM
[10] = target: Casein kinase I isoform gamma-2 (Homo sapiens) (UniProt P78368); conditions: at 0.1 µM
Sequence of Casein kinase I isoform gamma-2 (Homo sapiens) (P78368 whole entry, looked up, canonical isoform): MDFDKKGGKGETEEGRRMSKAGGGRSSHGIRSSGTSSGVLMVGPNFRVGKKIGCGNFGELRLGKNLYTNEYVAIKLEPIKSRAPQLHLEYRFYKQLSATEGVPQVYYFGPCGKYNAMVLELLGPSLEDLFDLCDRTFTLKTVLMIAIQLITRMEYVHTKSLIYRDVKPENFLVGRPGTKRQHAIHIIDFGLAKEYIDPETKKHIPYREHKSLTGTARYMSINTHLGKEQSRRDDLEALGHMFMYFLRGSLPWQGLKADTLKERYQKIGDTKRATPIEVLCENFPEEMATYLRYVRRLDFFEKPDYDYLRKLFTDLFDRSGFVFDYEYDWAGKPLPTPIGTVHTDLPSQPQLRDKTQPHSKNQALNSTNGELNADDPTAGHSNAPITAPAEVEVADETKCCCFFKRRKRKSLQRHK

[11] = target: Casein kinase I isoform gamma-2 (Homo sapiens) (UniProt P78368); conditions: at 1 µM
[12] = target: Casein kinase I isoform gamma-3 (Homo sapiens) (UniProt Q9Y6M4); conditions: at 0.1 µM
Sequence of Casein kinase I isoform gamma-3 (Homo sapiens) (Q9Y6M4 whole entry, looked up, canonical isoform): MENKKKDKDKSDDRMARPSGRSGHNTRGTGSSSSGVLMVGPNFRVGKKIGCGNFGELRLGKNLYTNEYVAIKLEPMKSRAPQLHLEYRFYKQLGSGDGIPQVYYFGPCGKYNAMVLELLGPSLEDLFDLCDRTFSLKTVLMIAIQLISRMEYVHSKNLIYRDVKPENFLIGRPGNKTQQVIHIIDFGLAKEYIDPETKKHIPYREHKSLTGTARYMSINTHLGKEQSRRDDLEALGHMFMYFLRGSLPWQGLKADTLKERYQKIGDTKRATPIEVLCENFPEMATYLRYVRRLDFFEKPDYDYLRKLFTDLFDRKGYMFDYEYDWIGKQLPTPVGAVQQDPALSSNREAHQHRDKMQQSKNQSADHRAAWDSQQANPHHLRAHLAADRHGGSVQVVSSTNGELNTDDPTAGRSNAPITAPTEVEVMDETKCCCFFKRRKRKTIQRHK

[13] = target: Casein kinase I isoform gamma-3 (Homo sapiens) (UniProt Q9Y6M4); conditions: at 1 µM
[14] = target: Cyclin-dependent kinase 1 (Homo sapiens) (UniProt P06493); conditions: at 0.1 µM
Sequence of Cyclin-dependent kinase 1 (Homo sapiens) (P06493 whole entry, looked up): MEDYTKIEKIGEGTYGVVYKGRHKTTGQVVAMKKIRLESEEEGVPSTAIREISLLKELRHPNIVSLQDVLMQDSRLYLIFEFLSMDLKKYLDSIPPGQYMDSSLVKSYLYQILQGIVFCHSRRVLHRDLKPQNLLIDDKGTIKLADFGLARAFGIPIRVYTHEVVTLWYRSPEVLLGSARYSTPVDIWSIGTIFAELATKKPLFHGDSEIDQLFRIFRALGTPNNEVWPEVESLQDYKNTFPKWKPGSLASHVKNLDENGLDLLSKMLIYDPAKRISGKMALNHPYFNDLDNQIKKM

[15] = target: Cyclin-dependent kinase 1 (Homo sapiens) (UniProt P06493); conditions: at 1 µM
[16] = target: Cyclin-dependent kinase 2 (Homo sapiens) (UniProt P24941); conditions: at 0.1 µM
[17] = target: Cyclin-dependent kinase 2 (Homo sapiens) (UniProt P24941); conditions: at 1 µM
[18] = target: Cyclin-dependent kinase 2 (Homo sapiens) (UniProt P24941); conditions: at 0.1 µM; remark: listed apart in the source
[19] = target: Cyclin-dependent kinase 2 (Homo sapiens) (UniProt P24941); conditions: at 1 µM; remark: listed apart in the source
[20] = target: CDK3/Cyclin E (Homo sapiens) (UniProt P24864+Q00526); conditions: at 0.1 µM;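 also: reported percentages are mean inhibition values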
Sequence of CDK3/Cyclin E (Homo sapiens) (P24864 whole entry, looked up): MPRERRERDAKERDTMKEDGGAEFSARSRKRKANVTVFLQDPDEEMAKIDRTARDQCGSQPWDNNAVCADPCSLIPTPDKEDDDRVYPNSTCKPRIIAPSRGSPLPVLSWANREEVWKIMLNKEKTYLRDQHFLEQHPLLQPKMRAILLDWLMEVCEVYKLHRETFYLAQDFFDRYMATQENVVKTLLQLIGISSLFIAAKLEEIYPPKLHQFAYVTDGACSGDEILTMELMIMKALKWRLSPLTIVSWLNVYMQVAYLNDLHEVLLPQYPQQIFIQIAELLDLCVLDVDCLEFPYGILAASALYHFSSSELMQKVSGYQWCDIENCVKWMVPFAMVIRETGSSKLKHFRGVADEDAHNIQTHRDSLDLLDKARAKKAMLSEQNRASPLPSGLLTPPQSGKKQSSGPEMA
Sequence of CDK3/Cyclin E (Homo sapiens) (Q00526 whole entry, looked up): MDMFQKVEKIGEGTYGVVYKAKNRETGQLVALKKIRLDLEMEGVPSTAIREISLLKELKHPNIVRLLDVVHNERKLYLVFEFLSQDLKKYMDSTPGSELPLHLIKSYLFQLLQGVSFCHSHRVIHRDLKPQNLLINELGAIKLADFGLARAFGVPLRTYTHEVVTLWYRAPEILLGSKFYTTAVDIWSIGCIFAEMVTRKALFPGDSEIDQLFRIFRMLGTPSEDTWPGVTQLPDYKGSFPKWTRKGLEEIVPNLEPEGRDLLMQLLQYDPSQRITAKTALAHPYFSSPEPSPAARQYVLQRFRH

Structure (SMILES) | inhibition [1] [%] | inhibition [2] [%] | inhibition [3] [%] | inhibition [4] [%] | inhibition [5] [%] | inhibition [6] [%] | inhibition [7] [%] | inhibition [8] [%] | inhibition [9] [%] | inhibition [10] [%] | inhibition [11] [%] | inhibition [12] [%] | inhibition [13] [%] | inhibition [14] [%] | inhibition [15] [%] | inhibition [16] [%] | inhibition [17] [%] | inhibition [18] [%] | inhibition [19] [%] | inhibition [20] [%]
CCN1CCC(CC(=O)Nc2n[nH]c3nnc(-c4cccc(F)c4F)cc23)CC1 | 4.19 | 2.14 | 1.72 | 3.15 | 1.74 | 0.5 | -1.29 | 0.85 | 2.08 | -0.21 | -0.19 | -0.19 | 1.47 | 1.67 | 8.73 | 2.71 | 13.8 | 1.12 | 7.61 | 0.16
COC(=O)Nc1nc2ccc(S(=O)(=O)c3ccc(NC(=O)Nc4cc(C(F)(F)F)ccc4F)cc3)cc2[nH]1 | 3.98 | 2.57 | 0.57 | 0.12 | -0.82 | 2.65 | 5.12 | 2.34 | 2.83 | 1.08 | 2.81 | 2.17 | 2.25 | 0.69 | 2.29 | 1.37 | 4.57 | 3.44 | 3.85 | 3.5
CNC(=O)c1cccc(C#Cc2cncnc2Nc2ccc(OCc3cccc(F)c3)c(Cl)c2)c1 | 0.61 | 1.65 | 1.56 | 1.7 | 2.08 | -4.8 | 0.1 | 1.2 | 1.46 | 1.23 | 1.26 | 2.38 | 0.88 | 0.46 | 2.85 | -0.2 | 6.57 | 4.58 | 4.27 | 2.79
CCn1cc(-c2ccnc3[nH]ccc23)c(-c2cccc(NC(=O)Nc3ccc(OCc4ccccc4)cc3)c2)n1 | -0.26 | 1.75 | 1.5 | -0.38 | -0.63 | -1.12 | -1.47 | 1 | 1.59 | 0.29 | 1.8 | -0.46 | 0.79 | 0.04 | 0.38 | -0.95 | -1.61 | -0.54 | -2.22 | 0.47
N#Cc1c(NC(=O)CN2CCOCC2)sc2c1CCCC2 | 4.24 | -0.56 | 3.34 | 1.22 | 2.29 | 6.79 | 6.01 | 3.78 | 5.69 | 3.2 | 6.04 | 4.84 | 6.07 | 4.8 | 4.23 | 3.4 | 4.28 | 6.96 | 8.06 | 5.84
CC(=O)NCc1cccc(C#Cc2cncnc2Nc2ccc(OCc3cccc(F)c3)c(Cl)c2)c1 | 4.8 | 1.79 | 2.15 | 0.5 | 1.59 | -1.4 | -0.4 | 0.6 | 0.01 | -0.69 | 0.99 | -1.04 | -0.37 | 0.28 | 2.88 | 1.01 | -3.16 | 1.24 | 3.29 | 1.84
COc1ccc2[nH]c3c4[nH]c5ccc(OC)cc5c4c4c(c3c2c1)C(=O)NC4=O | 53.9 | 3.96 | 11.6 | 3.41 | 4.83 | 2.15 | 5.69 | 4.82 | 4.21 | 2.32 | 3.1 | 4.06 | 5 | 0.17 | 3.22 | 1.85 | 3 | 3.64 | 4.91 | 2.31
Nc1ncc(-c2cccc(S(N)(=O)=O)c2)c2scc(-c3ccc(F)c(Cl)c3)c12 | 3.47 | 3.24 | 4.96 | 2.48 | 2.51 | 6.19 | 36.5 | 2.96 | 4.15 | 2.73 | 3.79 | 2.58 | 4.97 | 1.33 | 2.57 | 1.79 | 2.91 | 2.68 | 5.08 | -2.34
Fc1ccc(-c2nn3ccccc3c2-c2ccncc2)cc1 | 0.18 | 1.12 | 1.44 | -0.56 | 0.24 | 13.7 | 58.4 | 1.48 | 8.01 | 1.65 | 7.48 | 0.7 | 15.1 | 0.74 | 1.96 | 2.05 | 2.06 | 1.19 | 2.02 | 0.78
COc1ccc(-c2oc3ncnc(N)c3c2-c2ccc(NC(=O)Nc3cc(C(F)(F)F)ccc3F)cc2)cc1 | 3.95 | 4.93 | 5.3 | 3.63 | 3.45 | 3.27 | 3.17 | 2.43 | 3.7 | 2.18 | 1.65 | 0.82 | 3.84 | 0.92 | 7.71 | 1.73 | 28.1 | 4.28 | 28.8 | 4.83
COc1cc2ncn(-c3cc(OCc4ccccc4C(F)(F)F)c(C(=O)N(C)C)s3)c2cc1OC | 0.81 | 1.76 | 1.34 | 0.13 | 0.32 | 0.11 | 0.76 | -0.13 | 0.81 | 0.13 | 0.02 | -1.27 | 0.6 | 0.2 | 1.91 | 1.29 | -0.21 | -0.22 | 0.54 | 1.54
CCCN(CCS(C)(=O)=O)Cc1ccc(-c2ccc3ncnc(Nc4ccc(OCc5cccc(F)c5)c(Cl)c4)c3c2)o1 | 5.16 | 2.58 | 1.44 | 0.97 | 0.36 | 1.49 | 3.77 | 1.24 | 1.53 | 0.76 | 3.18 | -1.08 | 1.11 | 2.23 | 8.04 | 0.78 | -1.6 | 1.97 | 7 | 0.67
COc1cc2c(cc1Nc1nc(Nc3ccsc3C(N)=O)c3cc[nH]c3n1)N(C(=O)CN(C)C)CCC2(C)C | 50.7 | 94.6 | 96.3 | 87.4 | 94.6 | 4.27 | 14.9 | 6.43 | 21.1 | 3.76 | 20.6 | 4.29 | 24.3 | 2.56 | 6.04 | 3.04 | -0.79 | 8.82 | 10.2 | 8.96
